Assay results as given in PubChem BioAssay (NCATS).
Inconclusive results are not listed. The source made the active and inactive calls. Unless noted, calls follow the shape of the full dose curve.

What was measured:
[1] = molecular target: Estrogen receptor (Homo sapiens) (UniProt P03372); assay: qHTS assay for small molecule agonists of estrogen receptor alpha signaling (AID 588514);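 also: 0% = vehicle only and 100% = reference agonist; nearly all actives have a fitted effect of over 70% in size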
Estrogen receptor (Homo sapiens), sequence (P03372 whole entry, looked up): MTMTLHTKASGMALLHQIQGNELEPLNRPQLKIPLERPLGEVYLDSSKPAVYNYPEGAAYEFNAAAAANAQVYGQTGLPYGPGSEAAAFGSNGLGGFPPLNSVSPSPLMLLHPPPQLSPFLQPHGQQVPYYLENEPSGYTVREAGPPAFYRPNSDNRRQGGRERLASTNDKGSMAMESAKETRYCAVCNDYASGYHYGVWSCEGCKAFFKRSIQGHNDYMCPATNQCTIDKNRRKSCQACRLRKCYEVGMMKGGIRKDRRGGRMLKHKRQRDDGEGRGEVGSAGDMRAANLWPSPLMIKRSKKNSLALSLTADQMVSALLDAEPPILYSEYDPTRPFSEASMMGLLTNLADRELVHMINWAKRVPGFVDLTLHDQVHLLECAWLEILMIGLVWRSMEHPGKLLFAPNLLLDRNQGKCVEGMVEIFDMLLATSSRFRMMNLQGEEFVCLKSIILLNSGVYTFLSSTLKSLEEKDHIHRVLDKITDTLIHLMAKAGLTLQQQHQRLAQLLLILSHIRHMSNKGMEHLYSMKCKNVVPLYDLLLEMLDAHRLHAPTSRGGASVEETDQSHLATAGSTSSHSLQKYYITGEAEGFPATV
Method in brief: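 Efficacy is expressed against 20 nM 17-beta-estradiol (100%) and DMSO basal (0%); EC50 from Hill equation. Assay: beta-lactamase reporter in ER-alpha-UAS-bla HEK 293 cells, 18 h compound incubation, CCF4 detection.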

[2] = molecular target: Peroxisome proliferator-activated receptor delta (Homo sapiens) (UniProt Q03181); assay: qHTS assay for small molecule agonists of peroxisome proliferator-activated receptor delta signaling (AID 588534);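 also: 0% = DMSO basal wells and 100% = positive control agonist at 10 µM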
Peroxisome proliferator-activated receptor delta (Homo sapiens), sequence (Q03181 whole entry, looked up): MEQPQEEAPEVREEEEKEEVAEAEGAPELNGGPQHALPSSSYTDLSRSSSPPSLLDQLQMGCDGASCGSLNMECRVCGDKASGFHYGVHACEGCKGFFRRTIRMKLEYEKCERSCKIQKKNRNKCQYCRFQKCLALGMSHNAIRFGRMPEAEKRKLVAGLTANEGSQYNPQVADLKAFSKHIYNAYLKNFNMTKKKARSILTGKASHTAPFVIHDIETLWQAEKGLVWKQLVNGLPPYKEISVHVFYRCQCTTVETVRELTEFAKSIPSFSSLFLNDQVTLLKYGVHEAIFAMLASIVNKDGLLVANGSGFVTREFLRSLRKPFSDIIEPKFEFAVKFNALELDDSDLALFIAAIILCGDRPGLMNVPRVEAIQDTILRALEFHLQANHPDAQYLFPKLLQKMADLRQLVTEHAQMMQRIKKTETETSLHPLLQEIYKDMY
Method in brief: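 Agonist-mode qHTS; reporter cells, 5 hrs 37 C pre-incubation; compound titration, 18 hrs 37 C; CCF4 dye, 2 hrs RT; fluorescence read. EC50/efficacy via Hill fit.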

[3] = molecular target: Vitamin D3 receptor (Homo sapiens) (UniProt P11473); assay: qHTS assay for small molecule antagonists of vitamin D receptor signaling (AID 588541);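 also: receptor activated by calcitriol during compound treatment; series mostly up to about 77 µM; % is scaled to controls: 0 for no effect and ±100 for the full control effect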
Vitamin D3 receptor (Homo sapiens), sequence (P11473 whole entry, looked up): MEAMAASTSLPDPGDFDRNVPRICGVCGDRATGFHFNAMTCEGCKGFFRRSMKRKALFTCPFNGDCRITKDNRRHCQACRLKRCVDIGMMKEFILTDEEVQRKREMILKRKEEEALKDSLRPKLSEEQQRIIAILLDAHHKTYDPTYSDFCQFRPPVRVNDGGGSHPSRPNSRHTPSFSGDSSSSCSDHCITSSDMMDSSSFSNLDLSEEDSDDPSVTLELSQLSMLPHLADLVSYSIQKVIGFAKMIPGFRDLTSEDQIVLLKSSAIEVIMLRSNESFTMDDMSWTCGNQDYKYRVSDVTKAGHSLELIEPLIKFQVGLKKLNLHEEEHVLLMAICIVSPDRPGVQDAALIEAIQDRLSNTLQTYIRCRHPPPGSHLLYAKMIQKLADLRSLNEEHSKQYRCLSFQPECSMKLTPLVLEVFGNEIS
Method in brief: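 VDR-UAS-bla HEK293T cells (2000/well, 2% charcoal-stripped FBS) were treated with titrated compounds plus 1-alpha,25-dihydroxyvitamin D3 (50 nM or 3 nM final) for 16 h at 37 C. CCF4 beta-lactamase fluorescence was read; Hill fits gave IC50.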

[4] = molecular target: Vitamin D3 receptor (Homo sapiens) (UniProt P11473); assay: qHTS assay for small molecule agonists of vitamin D receptor signaling (AID 588543);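 also: 0% = DMSO basal and 100% = reference agonist control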
Method in brief: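 Agonist-mode beta-lactamase reporter: HEK293T VDR-UAS-bla cells in charcoal-stripped 2% FBS, compound series 16 h 37 C, CCF4 2 h RT. EC50 from Hill fit, scaled against DMSO and 50 nM calcitriol control.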

[5] = molecular target: Retinoic acid receptor RXR-alpha (Homo sapiens) (UniProt P19793); assay: qHTS assay for small molecule agonists of retinoid X receptor alpha signaling (AID 588544);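 also: 0% = DMSO basal wells and 100% = reference agonist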
Retinoic acid receptor RXR-alpha (Homo sapiens), sequence (P19793 whole entry, looked up): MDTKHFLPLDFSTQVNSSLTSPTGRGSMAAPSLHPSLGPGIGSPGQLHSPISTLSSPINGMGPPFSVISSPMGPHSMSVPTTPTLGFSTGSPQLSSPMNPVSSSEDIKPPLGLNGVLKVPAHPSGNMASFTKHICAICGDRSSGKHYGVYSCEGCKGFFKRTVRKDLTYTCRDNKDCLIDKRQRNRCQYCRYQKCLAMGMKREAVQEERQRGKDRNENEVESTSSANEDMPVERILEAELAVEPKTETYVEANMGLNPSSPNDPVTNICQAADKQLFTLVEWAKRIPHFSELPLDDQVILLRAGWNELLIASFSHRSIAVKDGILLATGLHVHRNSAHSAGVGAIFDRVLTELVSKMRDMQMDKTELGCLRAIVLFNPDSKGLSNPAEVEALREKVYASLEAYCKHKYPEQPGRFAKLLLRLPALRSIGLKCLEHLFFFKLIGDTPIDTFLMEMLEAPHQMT

[6] = molecular target: Thyroid hormone receptor beta (Homo sapiens) (UniProt P10828); assay: qHTS assay for small molecule agonists of thyroid hormone receptor beta signaling (AID 588545);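 also: 0% = DMSO only and 100% = 10 nM T3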
Thyroid hormone receptor beta (Homo sapiens), sequence (P10828 whole entry, looked up): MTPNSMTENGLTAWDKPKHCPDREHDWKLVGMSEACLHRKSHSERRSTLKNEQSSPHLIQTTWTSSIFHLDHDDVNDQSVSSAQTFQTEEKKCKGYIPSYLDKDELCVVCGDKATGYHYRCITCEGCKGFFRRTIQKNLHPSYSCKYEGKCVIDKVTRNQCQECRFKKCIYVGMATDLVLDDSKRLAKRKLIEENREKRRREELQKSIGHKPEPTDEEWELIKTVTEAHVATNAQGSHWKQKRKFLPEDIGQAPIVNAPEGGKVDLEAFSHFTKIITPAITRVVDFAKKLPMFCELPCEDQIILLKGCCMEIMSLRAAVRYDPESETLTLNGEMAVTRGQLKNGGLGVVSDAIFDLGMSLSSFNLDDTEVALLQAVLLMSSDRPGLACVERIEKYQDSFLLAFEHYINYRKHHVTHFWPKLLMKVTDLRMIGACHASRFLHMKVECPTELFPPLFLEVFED
Method in brief: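 Compounds were tested as agonists in TR-UAS-bla-GripTite HEK 293 cells. After 18 hrs at 37 C, CCF4 substrate was added and fluorescence read after 2 hrs at room temperature.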

[7] = qHTS assay for small molecule antagonists of retinoid X receptor alpha signaling (AID 588546; active = well fitted inhibition curve with a large enough effect in the signal ratio, with a control signal flat, not every such curve was filed as active; the % refers to the signal ratio;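 also: cells stimulated with 9-cis-retinoic acid as agonist; % is scaled to controls: 0 for no effect and ±100 for the full control effect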); details: HEK293T RXRa-UAS-bla, beta-lactamase ratio, antagonist mode; measured here: W530 green channel, cytotoxicity proxy
Method in brief: (§1)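 Beta-lactamase reporter inhibition, read as CCF4 fluorescence ratio (ex 405, em 460/530 nm) after 2 h at RT. HEK293T UAS-bla cells, 2500/well, were stimulated with 9-cis-RA at 500 or 100 nM final alongside test compound for 18 h at 37 C.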

[8] = molecular target: Retinoic acid receptor RXR-alpha (Homo sapiens) (UniProt P19793); assay: as above; details: HEK293T RXRa-UAS-bla, beta-lactamase ratio, antagonist mode
Method in brief: as §1

[9] = qHTS assay for small molecule activators of the nuclear factor-kappa B (NF-kB) signaling pathway (AID 651749; active = well fitted activation curve with a large enough effect in the signal ratio; the % refers to the signal ratio; also: series mostly up to about 77 µM; % of control where 0% means no effect); details: NF-kB-bla ME-180 cells, beta-lactamase FRET ratio, 16 h; activation: stronger effect = higher value
Method in brief: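 Human ME-180 cervical cells with an NF-kB-bla construct; compounds added via 23 nL pin transfer, DMSO as vehicle; incubation 16 hr. Reporter activity measured by FRET disruption.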

[10] = qHTS assay for environmental chemicals that activate the Aryl hydrocarbon Receptor (AhR) signaling pathway (AID 651777; active = well fitted curve in the direction sought with a large enough effect; an effect the other way counts as inactive or inconclusive; also: % of control where 0% means no effect; nearly all actives have a fitted effect of over 15% in size); details: 1A2-DRE human hepatoma cells, luciferase, 24 h; activation: stronger effect = higher value
Method in brief: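 Luminescence read-out: One-Glo added for 30 min at RT after 24 hr compound treatment (37 C, 5% CO2) of human hepatoma cells expressing a DRE/CYP1A2 promoter–luciferase reporter; increased signal indicates AhR activation.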

[11] = molecular target: Peroxisome proliferator-activated receptor alpha (Homo sapiens) (UniProt Q07869); assay: qHTS assay for small molecule agonists of the peroxisome proliferator-activated receptor alpha (PPARalpha) signaling pathway (AID 651778; active = well fitted curve in the direction sought with a large enough effect; an effect the other way counts as inactive or inconclusive; also: % of control where 0% means no effect); details: PathHunter PPARalpha complementation, chemiluminescence, 6 h; max response: stronger effect = higher value
Peroxisome proliferator-activated receptor alpha (Homo sapiens), sequence (Q07869 whole entry, looked up): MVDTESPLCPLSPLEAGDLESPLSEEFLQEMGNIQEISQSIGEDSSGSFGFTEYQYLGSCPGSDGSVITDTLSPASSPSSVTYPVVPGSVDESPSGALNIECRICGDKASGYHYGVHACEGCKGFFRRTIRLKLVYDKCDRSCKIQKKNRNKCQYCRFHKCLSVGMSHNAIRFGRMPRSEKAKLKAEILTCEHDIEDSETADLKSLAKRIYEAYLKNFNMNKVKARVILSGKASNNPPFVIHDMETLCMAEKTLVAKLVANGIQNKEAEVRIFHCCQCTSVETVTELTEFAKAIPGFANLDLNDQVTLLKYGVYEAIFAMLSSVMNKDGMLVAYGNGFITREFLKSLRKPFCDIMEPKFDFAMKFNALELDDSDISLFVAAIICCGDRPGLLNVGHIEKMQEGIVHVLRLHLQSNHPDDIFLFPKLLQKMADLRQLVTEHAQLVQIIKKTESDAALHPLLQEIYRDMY
Method in brief: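 Cells plated at 2,000/well and held overnight at 37 C, 5% CO2, then compound added by pin tool for 6 hr; after PathHunter detection reagent and 60 min at room temperature, chemiluminescence from enzyme complementation was read.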

[12] = qHTS assay for small molecule agonists of the antioxidant response element (ARE) signaling pathway measured by Nrf2-dependant transcriptional activity (AID 720636; active = well fitted curve in the direction sought with a large enough effect in the repeat runs; an effect the other way counts as inactive or inconclusive;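 also: HepG2 cells with an ARE-driven luciferase reporter; % of control where 0% means no effect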)
Method in brief: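 HepG2 ARE-luc reporter line, 1% dialyzed FBS; 6 hr attachment at 37 C, compound pinned in, 16 hr at 37 C/5% CO2; ONE-Glo, 30 min RT, luminescence read.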

[13] = qHTS assay for small molecule agonists of the antioxidant response element (ARE) signaling pathway measured by Nrf2-dependant transcriptional activity - cell viability counter screen (AID 720653; active = well fitted curve in the direction sought with a large enough effect in the repeat runs; an effect the other way counts as inactive or inconclusive; also: % is scaled to controls: 0 for no effect and ±100 for the full control effect); details: ARE-bla HepG2 viability, CellTiter-Glo ATP luminescence, 16 h; max response: stronger effect = lower value
Method in brief: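 ARE-bla HepG2 cells (2,000/well) rested 5 hrs at 37C/5% CO2, then exposed to compounds in DMSO for 16 hrs. Viability was read in the same wells as intracellular ATP by luminescence, 30 min at room temperature after reagent addition.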

[14] = qHTS assay for cell viability of HEK293 cells (AID 743288; active = well fitted curve in the direction sought with a large enough effect; an effect the other way counts as inactive or inconclusive; also: % is scaled to controls: 0 for no effect and ±100 for the full control effect; nearly all actives have a fitted effect of over 50% in size); details: ATP luminescence (CellTiter-Glo), 18 h; max response: stronger effect = lower value
Method in brief: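 Readout is luciferase-coupled ATP content (CellTiter-Glo luminescence, 30 min room temperature) as a measure of metabolically competent cells. Parental HEK293 cells were plated 5 h or more before compound addition, then treated 18 h at 37 C.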

[15] = qHTS assay for cell viability of the p53RE-bla HCT-116 cell line (AID 743292; active = well fitted curve in the direction sought with a large enough effect; an effect the other way counts as inactive or inconclusive; also: % is scaled to controls: 0 for no effect and ±100 for the full control effect; nearly all actives have a fitted effect of over 55% in size)
Method in brief: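 Luminescent ATP quantitation (CellTiter-Glo) served as the viability read-out; reagent was added after 16 h compound exposure at 37 C and read after 30 min at room temperature. Cells: p53RE-bla HCT-116, 4,000 per well.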

[16] = molecular target: Glucocorticoid receptor (Homo sapiens) (UniProt P04150); assay: qHTS assay for small molecule agonists of glucocorticoid receptor signaling (AID 588532; active = well fitted curve in the direction sought with a large enough effect in the signal ratio, with a control signal flat; the % refers to the signal ratio;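 also: 100% = dexamethasone at 0.1 µM and 0% = DMSO only wells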); details: HeLa MMTV-bla, beta-lactamase ratio, agonist, 18 h; activation: stronger effect = higher value, percent of dexamethasone control, DMSO zero
Glucocorticoid receptor (Homo sapiens), sequence (P04150 whole entry, looked up): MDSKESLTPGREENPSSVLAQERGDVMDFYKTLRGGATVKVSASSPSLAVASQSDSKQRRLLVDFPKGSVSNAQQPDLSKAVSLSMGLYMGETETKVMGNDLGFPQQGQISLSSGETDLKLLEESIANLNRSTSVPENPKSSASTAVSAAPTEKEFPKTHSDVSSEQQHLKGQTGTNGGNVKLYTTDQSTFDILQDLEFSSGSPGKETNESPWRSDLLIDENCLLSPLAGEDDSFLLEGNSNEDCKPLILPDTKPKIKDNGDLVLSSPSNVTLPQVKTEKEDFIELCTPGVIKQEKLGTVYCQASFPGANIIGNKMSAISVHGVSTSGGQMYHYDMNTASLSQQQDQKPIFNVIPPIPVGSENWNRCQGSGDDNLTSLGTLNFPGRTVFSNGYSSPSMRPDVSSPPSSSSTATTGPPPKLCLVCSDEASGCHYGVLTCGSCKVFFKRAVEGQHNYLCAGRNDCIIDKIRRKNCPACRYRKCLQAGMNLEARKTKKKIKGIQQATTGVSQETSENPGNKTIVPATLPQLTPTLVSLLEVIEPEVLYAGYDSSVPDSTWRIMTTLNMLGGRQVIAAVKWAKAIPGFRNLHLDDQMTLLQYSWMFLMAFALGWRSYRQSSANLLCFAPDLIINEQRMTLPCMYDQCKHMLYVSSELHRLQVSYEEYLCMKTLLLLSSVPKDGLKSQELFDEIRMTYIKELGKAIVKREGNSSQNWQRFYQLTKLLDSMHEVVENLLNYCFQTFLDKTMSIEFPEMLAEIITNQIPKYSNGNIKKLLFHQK
Method in brief: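 Titration series, up to 92 uM, applied to GRE-bla HeLa cells for 18 h at 37 C. Detection by CCF4 FRET substrate after 2 h at RT.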

[17] = molecular target: Peroxisome proliferator-activated receptor delta (Homo sapiens) (UniProt Q03181); assay: qHTS assay for small molecule antagonists of peroxisome proliferator-activated receptor delta signaling (AID 588535; active = well fitted inhibition curve with a large enough effect in the signal ratio, with a control signal flat, not every such curve was filed as active; the % refers to the signal ratio)
Method in brief: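 Inhibition of PPAR-delta response element-driven beta-lactamase expression is measured in HEK293T cells exposed to a compound titration series for 18 hrs at 37 C. Half-maximal inhibition comes from Hill equation fitting.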

[18] = molecular target: Peroxisome proliferator-activated receptor gamma (Homo sapiens) (UniProt P37231); assay: qHTS assay for small molecule agonists of peroxisome proliferator-activated receptor gamma signaling (AID 588536; active = well fitted curve in the direction sought with a large enough effect in the signal ratio, with a control signal flat, not every such curve was filed as active; the % refers to the signal ratio;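 also: 0% = DMSO basal wells and 100% = rosiglitazone at 2 µM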)
Peroxisome proliferator-activated receptor gamma (Homo sapiens), sequence (P37231 whole entry, looked up): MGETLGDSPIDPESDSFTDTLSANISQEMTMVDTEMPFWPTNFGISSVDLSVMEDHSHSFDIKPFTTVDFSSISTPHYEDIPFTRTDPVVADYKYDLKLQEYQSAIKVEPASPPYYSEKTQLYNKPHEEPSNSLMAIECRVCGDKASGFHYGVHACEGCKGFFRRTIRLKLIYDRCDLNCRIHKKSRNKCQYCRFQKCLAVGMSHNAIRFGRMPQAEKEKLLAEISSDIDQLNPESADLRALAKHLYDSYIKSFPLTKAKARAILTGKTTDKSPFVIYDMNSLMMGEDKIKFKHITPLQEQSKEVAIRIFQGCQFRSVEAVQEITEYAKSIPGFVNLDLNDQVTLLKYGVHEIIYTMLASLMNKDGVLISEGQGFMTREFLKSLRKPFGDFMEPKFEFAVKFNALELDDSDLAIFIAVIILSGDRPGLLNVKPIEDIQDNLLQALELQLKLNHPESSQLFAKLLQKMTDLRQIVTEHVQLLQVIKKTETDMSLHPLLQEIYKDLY
Method in brief: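 Beta-lactamase reporter read-out: CCF4 fluorescence (ex 405, em 460/530 nm) after 2 h at RT. HEK293 GeneBLAzer cells were treated for 16 h at 37 C. Hill fits gave EC50 and efficacy versus 2 uM rosiglitazone (100%) and DMSO (0%).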

[19] = qHTS assay for small molecule activators of the p53 signaling pathway (AID 651743; active = well fitted activation curve with a large enough effect in the signal ratio, not every such curve was filed as active; the % refers to the signal ratio; also: series mostly up to about 92 µM; % of control where 0% means no effect); details: HCT-116 p53RE-bla, beta-lactamase FRET ratio, 16 h; activation: stronger effect = higher value
Method in brief: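 Agonist-mode quantitative HTS in HCT-116 cells carrying a p53-response-element beta-lactamase reporter; 16 h compound treatment at 37 C, then FRET substrate loading for 2 h at room temperature and fluorescence read.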

[20] = molecular target: Nuclear receptor subfamily 1 group I member 2 (Rattus norvegicus) (UniProt Q9R1A7); assay: qHTS assay for small molecule activators of the rat pregnane X receptor (rPXR) signaling pathway (AID 651751; call rule not given here; also: 0% is about no effect); details: rPXR reporter cells, luciferase (One-Glo), 24 h
Nuclear receptor subfamily 1 group I member 2 (Rattus norvegicus), sequence (Q9R1A7 whole entry, looked up): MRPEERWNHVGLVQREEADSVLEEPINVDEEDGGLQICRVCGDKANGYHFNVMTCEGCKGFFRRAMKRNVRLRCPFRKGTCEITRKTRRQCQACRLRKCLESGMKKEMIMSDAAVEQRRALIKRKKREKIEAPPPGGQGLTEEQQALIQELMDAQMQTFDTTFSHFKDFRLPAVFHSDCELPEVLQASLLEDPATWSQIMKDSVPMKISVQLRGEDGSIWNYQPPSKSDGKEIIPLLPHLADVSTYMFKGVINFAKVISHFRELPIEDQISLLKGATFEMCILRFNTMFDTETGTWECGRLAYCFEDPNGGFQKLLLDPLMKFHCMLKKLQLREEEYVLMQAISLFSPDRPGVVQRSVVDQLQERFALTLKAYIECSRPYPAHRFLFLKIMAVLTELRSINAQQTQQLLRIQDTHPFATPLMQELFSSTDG

Structure (SMILES): CC1(C)CCC(Cc2ccc(Cl)cc2)C1(O)Cn1cncn1 (centres undefined)
- Potency [1]: inactive
- outcome [2]: inactive
- Potency [3]: inactive
- outcome [4]: inactive
- Potency [5]: inactive
- Potency [6]: inactive
- max response [7]: -14.2%
- max response [8]: -14.3% (inactive)
- activation [9]: -0.913% (inactive)
- activation [10]: -1.24% (inactive)
- max response [11]: -1.67% (inactive)
- Potency [12]: inactive
- max response [13]: -10.5% (inactive)
- max response [14]: -17.8% (inactive)
- Potency [15]: inactive

Structure (SMILES): CCC[CH2][Sn](=[O])[CH2]CCC
- activation [16]: -3.35% (inactive)
- outcome [2]: inactive
- Potency [17]: inactive
- Potency [18]: inactive
- Potency [3]: inactive
- Potency [5]: inactive
- Potency [6]: inactive
- max response [7]: -4.07%
- max response [8]: -4.87% (inactive)
- activation [19]: 2.27% (inactive)
- activation [9]: -1.97% (inactive)
- activation [10]: 3.37% (inactive)
- Potency [12]: inactive
- max response [13]: 5.71% (inactive)
- max response [14]: -6.83% (inactive)
- Potency [15]: inactive
- max response [20]: 4.58% (inactive)

Structure (SMILES): CN/C(=N\[N+](=O)[O-])NCc1cnc(Cl)s1
- Potency [1]: inactive
- Potency [18]: inactive
- Potency [3]: inactive
- outcome [4]: inactive
- Potency [5]: inactive
- Potency [6]: inactive
- max response [7]: -9.8%
- max response [8]: -1.36% (inactive)
- activation [10]: 1.58% (inactive)
- max response [11]: -0.992% (inactive)
- Potency [12]: inactive
- max response [13]: 0.65% (inactive)
- max response [14]: -4.28% (inactive)
- Potency [15]: inactive
- max response [20]: 6.52% (inactive)

Structure (SMILES): CC1=C(C(=O)Nc2ccccc2)S(=O)(=O)CCO1
- Potency [1]: inactive
- activation [16]: -17.4% (inactive)
- Potency [18]: inactive
- Potency [6]: inactive
- activation [9]: -0.594% (inactive)
- activation [10]: -2.25% (inactive)
- max response [11]: -2.04% (inactive)
- max response [13]: -1.32% (inactive)
- max response [14]: -49.4% (inactive)
- Potency [15]: inactive
- max response [20]: -5.83% (inactive)

Structure (SMILES): CCOP(=O)(OCC)OP(=O)(OCC)OCC
- outcome [2]: inactive
- Potency [17]: inactive
- Potency [18]: inactive
- Potency [3]: inactive
- outcome [4]: inactive
- Potency [5]: inactive
- Potency [6]: inactive
- max response [7]: -3.28%
- max response [8]: -9.63% (inactive)
- activation [19]: -6.2% (inactive)
- activation [9]: -0.353% (inactive)
- activation [10]: -0.108% (inactive)
- max response [11]: -1.23% (inactive)
- Potency [12]: inactive
- max response [13]: 5.73% (inactive)
- max response [14]: -8.91% (inactive)
- Potency [15]: inactive
- max response [20]: 8.32% (inactive)

Structure (SMILES): C[N+]1(C)CCCCC1
- outcome [2]: inactive
- Potency [17]: inactive
- Potency [18]: inactive
- Potency [3]: inactive
- outcome [4]: inactive
- Potency [5]: inactive
- Potency [6]: inactive
- max response [7]: -2.65%
- max response [8]: 0.987% (inactive)
- activation [19]: 0.854% (inactive)
- activation [9]: 0.391% (inactive)
- activation [10]: 0.858% (inactive)
- max response [11]: -0.937% (inactive)
- Potency [12]: inactive
- max response [13]: 4.82% (inactive)
- max response [14]: -11.8% (inactive)
- Potency [15]: inactive
- max response [20]: 3.55% (inactive)
